Laboratory results from PubChem BioAssay.
Calls of active or inactive are those of the source.

Assays:
[1] = small molecules captured by biotinylated probe aFSTL3 – biochemical, small-molecule microarray, fluorescence 635/667, stem cell growth factor project, primary screen (AID 1064); details: higher = more signal;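 note: measures binding of the biotinylated anti-FSTL3 antibody to printed compounds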
[2] = binders from COS7 lysate, DM2A8 probe, primary screen, torsin A project, cell lysate, small-molecule microarray, fluorescence 635/667 (AID 1065); details: higher = more signal, COS7 lysate expressing mutant human TOR1A
[3] = small molecules captured by biotinylated probe aFGF2 – biochemical, small-molecule microarray, fluorescence 635/667, stem cell growth factor project, primary screen (AID 1067); details: higher = more signal;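 note: measures binding of biotinylated aFGF2 protein to printed compounds on slides; z-score merges feature fluorescence and signal-to-noise across triplicate slides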
[4] = small molecules captured by biotinylated probe aFGF10 – biochemical, small-molecule microarray, fluorescence 635/667, stem cell growth factor project, primary screen (AID 1071); details: higher = more signal;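 note: score merges 667 nm spot intensity and signal to noise from triplicate slides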
[5] = target: Neurogenic locus notch homolog protein 2 (Homo sapiens) (UniProt Q04721); assay: small molecules binding Notch2 protein – biochemical, small-molecule microarray, 635 nm fluorescence, stem cell growth factors, primary screen (AID 1073); details: higher = more signal
Neurogenic locus notch homolog protein 2 (Homo sapiens), sequence (Q04721 whole entry, looked up, canonical isoform): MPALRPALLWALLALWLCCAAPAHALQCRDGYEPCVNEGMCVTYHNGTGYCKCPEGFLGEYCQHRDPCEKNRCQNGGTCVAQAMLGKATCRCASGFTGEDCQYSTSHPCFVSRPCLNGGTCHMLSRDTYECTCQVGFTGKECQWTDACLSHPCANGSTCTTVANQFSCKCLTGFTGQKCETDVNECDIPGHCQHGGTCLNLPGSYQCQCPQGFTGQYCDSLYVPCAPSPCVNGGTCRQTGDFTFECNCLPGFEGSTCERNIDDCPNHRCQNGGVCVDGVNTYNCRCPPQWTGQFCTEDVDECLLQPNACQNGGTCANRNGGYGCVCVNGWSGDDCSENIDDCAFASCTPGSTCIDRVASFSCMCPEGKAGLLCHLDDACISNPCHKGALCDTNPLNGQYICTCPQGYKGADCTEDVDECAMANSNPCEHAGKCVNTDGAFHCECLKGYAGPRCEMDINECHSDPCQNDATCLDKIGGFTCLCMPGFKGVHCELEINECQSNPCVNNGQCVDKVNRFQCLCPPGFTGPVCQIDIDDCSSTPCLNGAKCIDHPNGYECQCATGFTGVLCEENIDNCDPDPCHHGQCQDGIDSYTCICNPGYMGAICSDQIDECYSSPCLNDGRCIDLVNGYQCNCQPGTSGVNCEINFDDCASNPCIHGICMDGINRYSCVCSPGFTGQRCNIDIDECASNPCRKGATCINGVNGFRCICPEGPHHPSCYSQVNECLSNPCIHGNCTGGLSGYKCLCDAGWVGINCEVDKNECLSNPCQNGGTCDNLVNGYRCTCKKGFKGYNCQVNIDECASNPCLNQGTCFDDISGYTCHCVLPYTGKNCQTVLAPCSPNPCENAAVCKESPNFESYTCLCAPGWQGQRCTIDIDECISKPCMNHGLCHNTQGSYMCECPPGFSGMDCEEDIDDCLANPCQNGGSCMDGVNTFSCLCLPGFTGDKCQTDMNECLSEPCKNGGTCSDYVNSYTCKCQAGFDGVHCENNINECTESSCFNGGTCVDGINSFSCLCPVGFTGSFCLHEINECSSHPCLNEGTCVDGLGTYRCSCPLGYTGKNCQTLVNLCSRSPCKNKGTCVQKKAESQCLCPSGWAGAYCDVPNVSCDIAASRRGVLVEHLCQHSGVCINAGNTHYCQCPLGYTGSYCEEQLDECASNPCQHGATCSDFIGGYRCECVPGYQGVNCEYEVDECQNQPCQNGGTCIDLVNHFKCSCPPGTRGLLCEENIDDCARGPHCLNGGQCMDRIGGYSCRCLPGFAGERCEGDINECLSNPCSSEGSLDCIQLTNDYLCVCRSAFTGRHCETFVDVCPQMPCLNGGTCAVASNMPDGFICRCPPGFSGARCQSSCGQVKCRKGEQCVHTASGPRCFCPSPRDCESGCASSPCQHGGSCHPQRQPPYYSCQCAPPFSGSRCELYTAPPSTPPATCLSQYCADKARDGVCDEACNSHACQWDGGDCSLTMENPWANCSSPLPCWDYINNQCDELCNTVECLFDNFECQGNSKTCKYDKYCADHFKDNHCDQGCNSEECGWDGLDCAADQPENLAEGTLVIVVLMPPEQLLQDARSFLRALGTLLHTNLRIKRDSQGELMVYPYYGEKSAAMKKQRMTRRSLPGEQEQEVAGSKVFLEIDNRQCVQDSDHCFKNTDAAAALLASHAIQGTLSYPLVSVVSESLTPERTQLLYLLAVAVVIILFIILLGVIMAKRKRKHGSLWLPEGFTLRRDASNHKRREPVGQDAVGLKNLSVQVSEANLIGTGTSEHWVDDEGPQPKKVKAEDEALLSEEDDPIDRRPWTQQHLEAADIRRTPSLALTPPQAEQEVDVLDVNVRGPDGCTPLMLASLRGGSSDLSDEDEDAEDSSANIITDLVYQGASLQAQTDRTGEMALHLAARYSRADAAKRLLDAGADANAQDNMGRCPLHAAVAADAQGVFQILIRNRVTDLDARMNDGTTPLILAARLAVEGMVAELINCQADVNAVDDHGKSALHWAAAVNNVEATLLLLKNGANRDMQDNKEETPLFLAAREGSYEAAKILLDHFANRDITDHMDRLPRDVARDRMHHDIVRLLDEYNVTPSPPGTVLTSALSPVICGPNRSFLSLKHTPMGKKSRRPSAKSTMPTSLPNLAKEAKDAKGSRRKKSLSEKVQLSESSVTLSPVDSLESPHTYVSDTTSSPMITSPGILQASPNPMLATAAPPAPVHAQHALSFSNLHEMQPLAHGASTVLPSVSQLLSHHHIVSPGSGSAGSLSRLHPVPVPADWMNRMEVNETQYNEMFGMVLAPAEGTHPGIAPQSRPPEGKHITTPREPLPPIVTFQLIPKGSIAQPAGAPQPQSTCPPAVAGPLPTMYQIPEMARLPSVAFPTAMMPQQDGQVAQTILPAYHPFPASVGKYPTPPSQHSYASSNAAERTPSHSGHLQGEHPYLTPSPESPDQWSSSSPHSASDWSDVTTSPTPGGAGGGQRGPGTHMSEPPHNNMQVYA

[6] = target: Pro-neuregulin-1, membrane-bound isoform (Homo sapiens) (UniProt Q02297); assay: small molecules binding neuregulin-1 protein – biochemical, small-molecule microarray, fluorescence 635/667, psychiatric disease protein project, primary screen (AID 1075); details: NRG1 binding, 635 nm fluorescence, higher = more signal;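 note: score combines 667 nm spot fluorescence with signal to noise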
Pro-neuregulin-1, membrane-bound isoform (Homo sapiens), sequence (Q02297 whole entry, looked up, the tested form may be a part, canonical isoform): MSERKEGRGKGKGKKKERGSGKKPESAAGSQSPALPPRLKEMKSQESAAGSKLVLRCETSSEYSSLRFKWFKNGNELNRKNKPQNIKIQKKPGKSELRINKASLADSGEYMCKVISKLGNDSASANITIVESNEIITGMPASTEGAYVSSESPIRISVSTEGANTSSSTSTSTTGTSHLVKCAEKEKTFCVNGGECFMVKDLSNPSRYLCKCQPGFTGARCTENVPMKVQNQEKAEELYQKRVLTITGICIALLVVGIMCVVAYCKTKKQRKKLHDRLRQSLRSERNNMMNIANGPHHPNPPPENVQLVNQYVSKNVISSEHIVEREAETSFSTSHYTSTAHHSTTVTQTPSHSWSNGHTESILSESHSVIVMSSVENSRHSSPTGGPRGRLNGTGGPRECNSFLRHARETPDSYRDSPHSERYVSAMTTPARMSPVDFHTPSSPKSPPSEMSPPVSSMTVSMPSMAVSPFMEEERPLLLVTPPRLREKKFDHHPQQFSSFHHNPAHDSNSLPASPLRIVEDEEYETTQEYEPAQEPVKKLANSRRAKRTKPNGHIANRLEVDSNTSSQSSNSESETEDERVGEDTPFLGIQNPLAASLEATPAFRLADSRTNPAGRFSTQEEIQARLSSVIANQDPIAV

[7] = system: Neuregulin-1 EGF-like domain; assay: small molecules binding NRG1 EGF domain – biochemical, small-molecule microarray, 635 nm fluorescence, primary screen (AID 1081); details: higher = more signal;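 note: binding of the protein to compounds printed on small-molecule microarray slides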
[8] = FRG1 expression reporter modulators in myotubes – cell-based, C2C12 myotubes, firefly/Renilla luciferase, luminescence, FRG1 inhibition for FSHD, primary screen (AID 1084); details: FRG1 promoter luciferase, higher = more signal, called active from +8 up or from −8 down
[9] = small molecules captured by biotinylated probe aFST – biochemical, small-molecule microarray, fluorescence 635/667, stem cell growth factor project, primary screen (AID 1086); details: higher = more signal;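 note: score merges 667 nm fluorescence with signal-to-noise of each printed compound spot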
[10] = binders of probe aHhip on microarray, primary screen, stem cell growth factor project, biochemical, small-molecule microarray, fluorescence 635/667 (AID 1087); details: higher = more signal;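 note: score merges spot fluorescence at 667nm with spot signal to noise ratio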

SMILES | composite z-score [1] | composite z-score [2] | composite z-score [3] | composite z-score [4] | composite z-score [5] | composite z-score [6] | composite z-score [7] | z-score [8] | composite z-score [9] | composite z-score [10]
CS(=O)(=O)CCOC(=O)C1=CC(CCCO)=CC(c2cccs2)N(Cc2cc3c(cc2Br)OCO3)C=C1C(=O)OCCS(C)(=O)=O (stereo not given) | -0.281 | 0.24 | 0.0737 | 0.517 | 1.5 | 1.88 | 1.31 | -1.91 (inactive) | 0.827 | 0.463
O=C1OCCC=C[C@H]2OC34C=CCN(Cc5ccccc5)C(=O)[C@H]3N(CCCO)C(=O)[C@@H]4C12 (stereo not given in full) | -0.274 | 0.0519 | -0.116 | -0.479 | -0.747 | -0.555 | 0.187 | -0.138 (inactive) | -0.327 | -0.0003
COCC(=C=CC[C@@H](O)c1ccc(CO)o1)CCO | -0.403 | -0.196 | -0.188 | 0.502 | -0.235 | 0.178 | -0.149 | -1.71 (inactive) | -0.0032 | 0.011
COc1cccc(C(=O)O[C@H]2CC[C@]3(C)C4=C(CCC3C2(C)C)[C@]2(C)CC[C@H]([C@H](C)CCCC(C)C)[C@@]2(C)CC4)c1 (stereo not given in full) | -0.526 | 0.0024 | -0.0425 | 0.366 | -0.87 | 0.103 | 0.181 | -1.06 (inactive) | 0.169 | 0.0722
COC(=O)c1ccc(C(O)C2C=CC3C(=O)N(c4ccccc4)C(=O)C3N2Nc2ccc(C#N)cc2)o1 (stereo not given) | 0.042 | 0.465 | 0.0394 | 0.865 | 1.33 | 0.665 | 1.34 | 0.447 (inactive) | 0.478 | -0.199
COC(=O)c1ccc(C23CC2(C(NP(=O)(c2ccccc2)c2ccccc2)c2ccccc2)C3)cc1 (stereo not given) | 0.741 | 0.275 | -0.0009 | 0.0592 | 1.73 | 2.26 | 1.17 | -4.52 (inactive) | 1.73 | 0.0596
CC(C)C(=C=CC[C@@H](O)c1ccccc1OCCO)C[C@@H](O)c1ccccn1 | -0.438 | -0.0682 | -0.153 | 0.477 | 0.0623 | 0.0795 | 1.19 | -0.306 (inactive) | 0.272 | 0.176
C=C(COC)C(=O)CC[C@@H](OC(=O)c1cccnc1)c1ccc(CO)o1 | -0.376 | 0.0139 | -0.085 | -0.0132 | 0.167 | 1.16 | 0.645 | 0.614 (inactive) | 0.0848 | 0.274
C=CCNC(=O)[C@@H]1[C@H]2C(=O)O[C@H](c3ccccc3)[C@H](c3ccccc3)N2[C@H](c2ccc(O)cc2)[C@@]12C(=O)N(C(=O)OCCOC)c1ccccc12 | -0.0042 | 1.11 | -0.0434 | 0.558 | 0.369 | 1.51 | 1.23 | 0.993 (inactive) | 0.376 | -0.0994
Cc1ccc(S[C@]2(C(=O)NCCN3CCOCC3)CC(=O)N(Cc3cc(C(F)(F)F)cc(C(F)(F)F)c3)[C@@H]2c2ccc(CO)cc2I)cc1 | 0.428 | -0.542 | -0.131 | -0.44 | -0.297 | 1.98 | 0.0049 | 0.679 (inactive) | 0.0607 | 0.0333
COc1ccc([Si](C)(C)[C@@H]2[C@@H](CCn3cc([C@H](O)c4ccccc4)nn3)O[C@]3(C(=O)N(Cc4ccc(N5C(=O)c6cccc7cccc5c67)cc4)c4ccccc43)[C@H]2C)cc1 | 0.428 | 0.174 | -0.162 | -0.16 | -0.574 | 0.569 | 0.594 | -0.353 (inactive) | -0.587 | -0.199
CCCCC(O)C1C=CC2C(=O)N(C3CCCCC3)C(=O)C2N1Nc1ccc(OC)cc1 (stereo not given) | -0.362 | 0.139 | -0.0056 | 0.441 | 1.45 | 1.29 | 1.13 | 0.405 (inactive) | 0.583 | 0.107
COc1ccc(C#Cc2ccc3c(c2)[C@]2(C(=O)N3)[C@H](c3ccc(O)cc3)N3[C@H](c4ccccc4)[C@H](c4ccccc4)OC(=O)[C@H]3[C@@H]2C(=O)N2CCCCCCC2)cc1 | 3.42 | 0.524 | 0.858 | 0.488 | 1.39 | 1.01 | 1.25 | -0.263 (inactive) | 3.25 | 0.0914
COCCOC(=O)N1C(=O)[C@@]2(c3cc(C#CCC(C(=O)OC)C(=O)OC)ccc31)[C@H](C(=O)N1CCCCCCC1)[C@H]1C(=O)O[C@H](c3ccccc3)[C@H](c3ccccc3)N1[C@@H]2c1ccc(OCCO)cc1 | 3.71 | 1.81 | 0.755 | 0.833 | 1.32 | 2.11 | 1.36 | 0.109 (inactive) | 3.4 | 2.72
COCCOC(=O)N1C(=O)[C@@]2(c3cc(C#CCNC(N)=O)ccc31)[C@H](c1ccccc1OCCO)N1[C@H](c3ccccc3)[C@H](c3ccccc3)OC(=O)[C@H]1[C@@H]2C(N)=O | -0.309 | 0.092 | -0.171 | 0.244 | 0.77 | 0.429 | 0.874 | -1.33 (inactive) | 0.477 | -0.284
